Some test systems named below: SR leukemia; RPMI-8226 leukemia; OVCAR-8 ovarian; OVCAR-5 ovarian; OVCAR-4 ovarian; SK-OV-3 ovarian; IGROV1 ovarian; OVCAR-3 ovarian; HS 578T breast; NCI/ADR-RES ovarian; T-47D breast; BT-549 breast; MDA-MB-435 melanoma; SW-620 colon; MCF7 breast; HCT-116 colon; HCC-2998 colon; KM12 colon.
Assay in all cases: NCI-60 one-dose screen, 48 h (100 = growth as untreated, 0 = no growth, -100 = all killed)
What all share (details): 10 µM unless noted

Values joined by “and” are separate entries in the source; they are usually repeats but may differ in a detail not shown here. Identical values can stand only once. This is part of a sample that, as a whole, favours compounds with a hit. Of some 83,000 tested, about 20% had one in any assay.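 Values shown are percent growth following 48 h exposure of cells in 96-well plates to a single concentration of compound; below 10 was considered active.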 Values without a mark were called inactive. Active and inactive are the calls of the source.

The results in this text go back to PubChem BioAssay (NCI).

As for `CCCCCO/N=C\c1c2c(O)c3c(O)c(C)c4c(c3c1O)C(=O)C(C)(O/C=C\C(OC)C(C)C(OC(C)=O)C(C)C(O)C(C)C(O)C(C)/C=C\C=C(\C)C(=O)N2)O4` (stereo unspecified), the growth was 13.5% with SR leukemia; 13.1% in the experiment with RPMI-8226 leukemia; 26.7% in the experiment on OVCAR-8 ovarian; 49.2% in the experiment with OVCAR-5 ovarian; 30.3% in the experiment on OVCAR-4 ovarian; 33.9% with SK-OV-3 ovarian. Moreover, the growth is 31.1% in the experiment with IGROV1 ovarian; 19.4% in the experiment with OVCAR-3 ovarian; 1.16% (active) in the experiment on HS 578T breast; 25.2% in the experiment with NCI/ADR-RES ovarian; 26.8% with T-47D breast; 33.1% in the experiment on BT-549 breast. Further, the growth is 15.8% in the experiment on MDA-MB-435 melanoma; 18.3% with SW-620 colon; 17% in the experiment with MCF7 breast; 9.51% (active) with HCT-116 colon; 6.51% (active) in the experiment on HCC-2998 colon; 17.3% in the experiment on KM12 colon.

Consider `CCOC(=O)C1=C(C)N=C2SC=C(c3ccc(F)cc3)N2[C@H]1c1cn(-c2ccccc2)nc1-c1ccc(Cl)cc1`, for which the growth is 88% in the experiment on SR leukemia; 88.4% with RPMI-8226 leukemia; 92% with OVCAR-8 ovarian; 91.9% with OVCAR-5 ovarian; 102% in the experiment on OVCAR-4 ovarian; 87.8% in the experiment on SK-OV-3 ovarian. The growth is 96.7% in the experiment on IGROV1 ovarian; 114% in the experiment on OVCAR-3 ovarian; 101% in the experiment with HS 578T breast; 105% in the experiment with NCI/ADR-RES ovarian; 79.6% in the experiment on T-47D breast; 93.1% in the experiment with BT-549 breast. The growth in the experiment on MDA-MB-435 melanoma was 94.4%; in the experiment with SW-620 colon, 100%; in the experiment on MCF7 breast it was 87.2%; in the experiment on HCT-116 colon it was 90%; in the experiment on HCC-2998 colon, 105%; in the experiment on KM12 colon it was 107%.

With `COc1ccc(-c2nn3c(-c4cc(F)c(Cl)cc4Cl)nnc3s2)cc1`, the growth in the experiment with SR leukemia is 13.1%; in the experiment on RPMI-8226 leukemia it was 29.9%; in the experiment on OVCAR-8 ovarian, 67.5%; in the experiment on OVCAR-5 ovarian, 59.5%; with OVCAR-4 ovarian it was 80%; with SK-OV-3 ovarian, 61.1%. Moreover, the growth with IGROV1 ovarian is 40.6%; with OVCAR-3 ovarian, 27.8%; in the experiment with HS 578T breast it was -20.6% (active); in the experiment on NCI/ADR-RES ovarian it was 3.63% (active); with T-47D breast, 50.3%; in the experiment with BT-549 breast, 54.3%. Also, the growth with MDA-MB-435 melanoma was 3.5% (active); in the experiment with SW-620 colon, 20.8%; with MCF7 breast, 18.3%; with HCT-116 colon it was 20.9%; in the experiment on HCC-2998 colon, 42.1%; with KM12 colon, 46.8%.

Turning to `COc1cc(CNC(=O)CCCC/C=C/C(C)C)ccc1OCc1cn(-c2ccc([N+](=O)[O-])cc2)nn1`, the growth in the experiment on SR leukemia is 62.2%; in the experiment with RPMI-8226 leukemia, 61.8%; with OVCAR-8 ovarian it was 82.9%; in the experiment on OVCAR-5 ovarian, 99.1%; in the experiment on OVCAR-4 ovarian it was 87.2%; in the experiment with SK-OV-3 ovarian, 76.7%. In addition, the growth is 90.4% in the experiment on IGROV1 ovarian; 92.7% in the experiment with OVCAR-3 ovarian; 95.8% in the experiment with HS 578T breast; 29% with NCI/ADR-RES ovarian; 64% in the experiment with T-47D breast; 80.4% in the experiment with BT-549 breast. Moreover, the growth in the experiment with MDA-MB-435 melanoma is 99.7%; in the experiment with SW-620 colon it was 99.8%; in the experiment with MCF7 breast, 83.4%; with HCT-116 colon, 77.2%; in the experiment on HCC-2998 colon, 108%; with KM12 colon it was 90%.

In the case of `Cn1cc(-c2nc3c(F)cc4[nH]ncc4c3c3c2CCCC3)c(C(F)F)n1`, the growth was -16.9% (active) with SR leukemia; 27.7% in the experiment with RPMI-8226 leukemia; 73% with OVCAR-8 ovarian; 71.2% in the experiment with OVCAR-5 ovarian; 100% in the experiment on OVCAR-4 ovarian; 37.2% with SK-OV-3 ovarian. For the same molecule, the growth in the experiment with IGROV1 ovarian was 51.8%; with OVCAR-3 ovarian, 84.4%; with HS 578T breast it was 40.4%; with NCI/ADR-RES ovarian it was 77.9%; with T-47D breast, 50.8%; with BT-549 breast, 31.1%. In addition, the growth was 27.1% with MDA-MB-435 melanoma; 56.3% in the experiment on SW-620 colon; 46.5% with MCF7 breast; 39.7% in the experiment with HCT-116 colon; 90.6% in the experiment on HCC-2998 colon; 23.2% with KM12 colon.

`Cc1ccc(C(=O)N(CCCN)[C@@H](c2nc3cc(Cl)ccc3c(=O)n2Cc2ccccc2)C(C)C)cc1`: the growth in the experiment on SR leukemia was -32% (active); in the experiment with RPMI-8226 leukemia it was -36.6% (active); in the experiment on OVCAR-8 ovarian it was -11.7% (active); with OVCAR-5 ovarian, -17.5% (active); in the experiment with OVCAR-4 ovarian, 33.3%; with SK-OV-3 ovarian it was 38.6%. In addition, the growth with IGROV1 ovarian is 8.41% (active); in the experiment on OVCAR-3 ovarian, -13.7% (active); in the experiment with HS 578T breast, -12.8% (active); in the experiment with NCI/ADR-RES ovarian, -30.1% (active); in the experiment on T-47D breast, -41.7% (active); in the experiment with BT-549 breast, 24.2%. Further, the growth in the experiment with MDA-MB-435 melanoma was -89.9% (active); in the experiment on SW-620 colon, -77.6% (active); in the experiment with MCF7 breast it was -61.2% (active); in the experiment with HCT-116 colon it was -77.9% (active); with HCC-2998 colon, -74.4% (active); with KM12 colon it was -45.8% (active).

Turning to `O=C(CCl)N(O)c1ccc(/C=C/c2ccccc2)cc1`, the growth was 11% in the experiment on SR leukemia; 72.7% and 65.9% in the experiment on RPMI-8226 leukemia; 63.1% and 89.3% with OVCAR-8 ovarian; 109% and 119% in the experiment with OVCAR-5 ovarian; 103% and 94.9% in the experiment with OVCAR-4 ovarian; 101% and 105% with SK-OV-3 ovarian. For the same molecule, the growth was 70.9% and 61.9% in the experiment with IGROV1 ovarian; 98.7% and 81.9% with OVCAR-3 ovarian; 107% and 111% in the experiment on HS 578T breast; 86.3% and 89.1% in the experiment on NCI/ADR-RES ovarian; 63.8% and 59.5% in the experiment on T-47D breast; 73.5% and 62.4% in the experiment with BT-549 breast. The growth is 97.2% and 90% in the experiment on MDA-MB-435 melanoma; 74.3% and 53.5% in the experiment with SW-620 colon; 49.2% and 42.5% with MCF7 breast; 69.1% and 51.7% in the experiment with HCT-116 colon; 75.7% and 89.3% in the experiment with HCC-2998 colon; 102% and 91.6% with KM12 colon.
